Test results reported in the supplement of paper PMC3334620.
The full ranking holds about 33,000 sequences; the median of “E-score (-0.5 to 0.5)” is about -0.015, and the highest 2% start at about 0.3. This excerpt belongs to a sample that is enriched for the highest values.

molecular target: T1, Abf1 (UniProt P14164); assay: PBM E-score (8-mer binding enrichment) (E-score (-0.5 to 0.5)); higher = stronger / more preferred TF binding; conditions: protein concentration: 200 nM; construct: GST-full length
T1 sequence: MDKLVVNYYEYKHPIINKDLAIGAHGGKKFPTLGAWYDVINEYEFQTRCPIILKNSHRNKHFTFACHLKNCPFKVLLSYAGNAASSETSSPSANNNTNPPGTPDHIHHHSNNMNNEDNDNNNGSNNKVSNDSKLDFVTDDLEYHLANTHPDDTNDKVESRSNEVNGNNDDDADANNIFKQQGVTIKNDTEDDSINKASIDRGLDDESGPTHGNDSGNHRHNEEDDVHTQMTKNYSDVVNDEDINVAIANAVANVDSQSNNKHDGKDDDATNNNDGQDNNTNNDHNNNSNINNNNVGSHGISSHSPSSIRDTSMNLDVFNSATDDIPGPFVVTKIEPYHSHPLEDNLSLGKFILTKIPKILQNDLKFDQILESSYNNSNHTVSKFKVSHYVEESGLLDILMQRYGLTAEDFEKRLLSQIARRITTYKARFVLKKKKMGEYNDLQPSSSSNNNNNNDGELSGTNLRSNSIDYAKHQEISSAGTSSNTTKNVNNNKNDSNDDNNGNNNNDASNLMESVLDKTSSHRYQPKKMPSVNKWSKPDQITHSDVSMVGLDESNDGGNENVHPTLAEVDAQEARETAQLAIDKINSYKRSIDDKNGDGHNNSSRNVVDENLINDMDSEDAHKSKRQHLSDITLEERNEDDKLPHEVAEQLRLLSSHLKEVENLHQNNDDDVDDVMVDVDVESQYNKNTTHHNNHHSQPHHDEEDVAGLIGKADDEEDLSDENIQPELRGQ
Procedure: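 Universal 'all 10-mer' protein binding microarrays (Agilent AMADID 015681) probed with GST-tagged S. cerevisiae TFs (full-length or DBD) made by in vitro transcription/translation (PURExpress), about 100-200 nM. Bound TF was detected with fluorescent anti-GST. Each ungapped 8-mer (which stands for itself and its reverse complement) is scored by the PBM enrichment score (E-score), a modified Wilcoxon-Mann-Whitney statistic from -0.5 to +0.5, computed with the Universal PBM Analysis Suite. Scale: above 0.35 generally sequence-specific binding.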

Row | Sequence | PBM E-score
1 | GCTGATAA | 0.0596
2 | ATGAGCGC | 0.0585
3 | GGACGACA | 0.299
4 | CACAACCC | -0.194
5 | AGGGTGGG | -0.0843
6 | CTCGACAA | -0.0758
7 | ATAGTATG | 0.161
8 | ACTTTGTA | 0.0728
9 | AATTCGGA | 0.029
10 | ATCATACC | 0.205
11 | CTAATTCC | 0.0379
12 | AGACGACG | 0.235
13 | GTGACGGA | 0.149
14 | ATACGCGG | -0.114
15 | CTTTCGTC | 0.191
16 | TCCGTGCA | 0.312
17 | GTTCCGGA | -0.0188
18 | CGCTGTCC | 0.108
19 | ATACGTGG | 0.155
20 | AGGGCGCC | -0.0691
21 | ATCATTTG | 0.276
22 | AGACTTTA | 0.0584

Row | Sequence | PBM E-score
23 | ACGTCAAT | 0.116
24 | ACCTCTGG | -0.129
25 | GCATACGC | -0.149
26 | TATCACAA | 0.25
27 | GCGCGCGC | 0.197
28 | ATAATAAA | 0.2
29 | TGTATAAA | 0.116
30 | ACACGTGA | 0.237
31 | TGATGACA | 0.376
32 | CGTATTGA | 0.307
33 | CGCCAGAA | -0.0306
34 | ACATCTGA | -0.0545
35 | AACGGCGT | 0.227
36 | AATATCAG | 0.119
37 | GCGTGTCA | 0.0814
38 | ATTATGCC | 0.0573
39 | AAGATGAA | -0.083
40 | ATTTAAAT | 0.189
41 | ATACGATC | 0.307
42 | CACGGTGC | 0.0971
43 | CTTACGAC | 0.103
44 | TAATGATA | 0.348

Row | Sequence | PBM E-score
45 | CTCGAATC | -0.0489
46 | ATACTGTA | 0.0204
47 | CAGTGACG | 0.239
48 | GATATACC | 0.34
49 | CTAAGCGA | -0.0187
50 | ACCCGTAA | 0.0373
51 | TATTATGA | 0.0866
52 | ATTGCACA | 0.0349
53 | AATGGGTG | -0.0386
54 | CTCGTTTA | 0.0984
55 | ATTAGTGC | 0.148
56 | ATCATCGG | 0.116
57 | AAGCACCC | -0.201
58 | ATGTAGGG | -0.256
59 | GTACGAAA | 0.376
60 | CCTCCCAC | -0.188
61 | CATCCATA | 0.0978
62 | CGGACATA | 0.0662
63 | ACTCCTAC | 0.0623
64 | GGTATTGA | 0.00996
65 | AGTGATCA | 0.416
66 | TAACTCTA | -0.0858

Row | Sequence | PBM E-score
67 | AATACTAC | 0.301
68 | GATCACGC | 0.366
69 | ATGATGAC | 0.306
70 | AAATGGGT | -0.0572
71 | AGTGATGC | 0.319
72 | ACCGTTTC | 0.0554
73 | AATATCGC | 0.283
74 | ATGACGAC | 0.265
75 | ACTAAAAG | 0.0434
76 | ATGATACC | 0.291
77 | GATTATTA | 0.0366
78 | ATTTATCG | 0.222
79 | GCCTACCC | -0.25
80 | GAACGACA | 0.296
81 | GTGATGTA | 0.399
82 | CGTGACAC | 0.252
83 | ACCACGAA | 0.0971
84 | CTCTGTGA | -0.118
85 | CGATATTC | 0.225
86 | GTAGATCA | 0.319
87 | AAAGAGTG | -0.101
